# Measured values from PubChem BioAssay AID1159580 (chemical genetic matrix, 2015).
# Hit rate of the full screen: of about 5,500 compounds, about 2,000 (36%) were called active. Roughly 18% stayed inconclusive and do not appear here. This is one part of the list. A number with no mark means an inactive call. Rule as the data show it: active = normalized growth mostly below about 0.91 (no sharp cut-off); inconclusive = no clear call, values can overlap the other calls; inactive = mostly above about 0.92.
# Test: chemical genetic growth profiling, strain panel (AID 1159580);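 also: tested at 20 µM; growth read once vehicle control cultures reached saturation at 30 °C; 1 = growth at the plate median or of vehicle wells; lower values mean less growth of the strain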
# Details: S. cerevisiae deletion strains, growth OD
smiles,measurement,setting,value
C=CCCCCCCCCCCCC(O)CC(O)CO (centres undefined) (tested in a mixture with another compound),normalized growth,"locus YBR021W, strain FUR4, active compounds read low",0.426 (active)
same,normalized growth,"locus YBR229C, strain ROT2, active compounds read low",0.531 (active)
same,normalized growth,"locus YCL029C, strain bik1, active compounds read low",0.253 (active)
same,normalized growth,"locus YDL035C, strain GPR1, active compounds read low",0.359 (active)
same,normalized growth,"locus YDL074C, strain BRE1, active compounds read low",0.208 (active)
same,normalized growth,"locus YDL101C, strain DUN1, active compounds read low",0.242 (active)
same,normalized growth,"locus YDL185W, strain tfp1, active compounds read low",0.611 (active)
same,normalized growth,"locus YDL192W, strain arf1, active compounds read low",0.231 (active)
same,normalized growth,"locus YDR101C, strain arx1, active compounds read low",0.471 (active)
same,normalized growth,"locus YDR150W, strain NUM1, active compounds read low",0.637 (active)
same,normalized growth,"locus YDR162C, strain NBP2, active compounds read low",0.281 (active)
same,normalized growth,"locus YDR318W, strain mcm21, active compounds read low",0.224 (active)
same,normalized growth,"locus YDR388W, active compounds read low",0.496 (active)
same,normalized growth,"locus YDR502C, strain sam2, active compounds read low",0.347 (active)
same,normalized growth,"locus YEL061C, strain CIN8, active compounds read low",0.177 (active)
same,normalized growth,"locus YER110C, active compounds read low",0.27 (active)
same,normalized growth,"locus YER155C, strain BEM2, active compounds read low",0.0936 (active)
same,normalized growth,"locus YER167W, strain BCK2, active compounds read low",0.276 (active)
same,normalized growth,"locus YGL078C, strain dbp3, active compounds read low",0.465 (active)
same,normalized growth,"locus YGL086W, strain mad1, active compounds read low",0.145 (active)
same,normalized growth,"locus YGL248W, strain PDE1, active compounds read low",0.165 (active)
same,normalized growth,"locus YGR135W, strain pre9, active compounds read low",0.335 (active)
same,normalized growth,"locus YGR252W, strain gcn5, active compounds read low",0.407 (active)
same,normalized growth,"locus YHR030C, strain SLT2, active compounds read low",0.21 (active)
same,normalized growth,"locus YHR079C, strain IRE1 (second series), active compounds read low",0.253 (active)
same,normalized growth,"locus YHR094C, strain hxt1, active compounds read low",0.198 (active)
same,normalized growth,"locus YHR129C, strain ARP1, active compounds read low",0.248 (active)
same,normalized growth,"locus YHR200W, strain rpn10, active compounds read low",0.328 (active)
same,normalized growth,"locus YIL066C, strain RNR3, active compounds read low",0.217 (active)
same,normalized growth,"locus YIL073C, strain SPO22, active compounds read low",0.544 (active)
same,normalized growth,"locus YIL125W, strain kgd1, active compounds read low",0.288 (active)
same,normalized growth,"locus YIR030C, strain dcg1, active compounds read low",0.341 (active)
same,normalized growth,"locus YJL095W, strain BCK1, active compounds read low",0.139 (active)
same,normalized growth,"locus YJL134W, strain LCB3, active compounds read low",0.273 (active)
same,normalized growth,"locus YJL168C, strain set2, active compounds read low",0.521 (active)
same,normalized growth,"locus YJL187C, strain SWE1 (second series), active compounds read low",0.386 (active)
same,normalized growth,"locus YKL009W, strain mrt4, active compounds read low",0.274 (active)
same,normalized growth,"locus YKL068W, active compounds read low",1
same,normalized growth,"locus YKL085W, strain MDH1 (second series), active compounds read low",0.343 (active)
same,normalized growth,"locus YKL085W, strain MDH1, active compounds read low",0.343 (active)
same,normalized growth,"locus YKR001C, strain vps1, active compounds read low",0.123 (active)
same,normalized growth,"locus YLR039C, strain RIC1, active compounds read low",0.46 (active)
same,normalized growth,"locus YLR058C, strain SHM2, active compounds read low",0.301 (active)
same,normalized growth,"locus YLR102C, strain apc9, active compounds read low",0.225 (active)
same,normalized growth,"locus YLR262C, strain YPT6, active compounds read low",0.355 (active)
same,normalized growth,"locus YLR268W, strain sec22, active compounds read low",0.308 (active)
same,normalized growth,"locus YLR330W, strain CHS5, active compounds read low",0.097 (active)
same,normalized growth,"locus YLR371W, strain rom2, active compounds read low",0.204 (active)
same,normalized growth,"locus YLR418C, strain cdc73, active compounds read low",0.186 (active)
same,normalized growth,"locus YML016C, strain PPZ1, active compounds read low",0.218 (active)
same,normalized growth,"locus YML032C, strain rad52, active compounds read low",0.201 (active)
same,normalized growth,"locus YML124C, strain tub3, active compounds read low",0.503 (active)
same,normalized growth,"locus YMR078C, strain ctf18, active compounds read low",0.125 (active)
same,normalized growth,"locus YMR223W, strain ubp8, active compounds read low",0.159 (active)
same,normalized growth,"locus YMR263W, strain SAP30, active compounds read low",0.32 (active)
same,normalized growth,"locus YMR307W, strain GAS1, active compounds read low",0.241 (active)
same,normalized growth,"locus YNL067W, strain RPL9B, active compounds read low",0.56 (active)
same,normalized growth,"locus YNL153C, strain GIM3, active compounds read low",0.365 (active)
same,normalized growth,"locus YNL233W, strain BNI4, active compounds read low",0.141 (active)
same,normalized growth,"locus YNL250W, strain rad50, active compounds read low",0.734 (active)
same,normalized growth,"locus YNL271C, strain bni1, active compounds read low",0.526 (active)
same,normalized growth,"locus YNL298W, strain CLA4, active compounds read low",0.384 (active)
same,normalized growth,"locus YNL307C, strain MCK1, active compounds read low",0.0684 (active)
same,normalized growth,"locus YNR052C, strain pop2, active compounds read low",0.426 (active)
same,normalized growth,"locus YOL006C, strain TOP1, active compounds read low",0.149 (active)
same,normalized growth,"locus YOL012C, strain htz1",1.15
same,normalized growth,"locus YOL147C, strain pex11, active compounds read low",0.104 (active)
same,normalized growth,"locus YOR061W, strain CKA2, active compounds read low",0.0632 (active)
same,normalized growth,"locus YOR069W, strain VPS5, active compounds read low",0.559 (active)
same,normalized growth,"locus YOR136W, strain idh2, active compounds read low",0.136 (active)
same,normalized growth,"locus YOR144C, strain elg1, active compounds read low",0.236 (active)
same,normalized growth,"locus YOR184W, strain ser1, active compounds read low",0.129 (active)
same,normalized growth,"locus YOR316C, strain cot1, active compounds read low",0.354 (active)
same,normalized growth,"locus YPL241C, strain CIN2, active compounds read low",0.114 (active)
same,normalized growth,"locus YPR119W, strain clb2, active compounds read low",0.148 (active)
same,normalized growth,"locus YPR141C, strain kar3, active compounds read low",0.824 (active)
same,normalized growth,"locus YPR163C, strain tif3, active compounds read low",0.205 (active)
same,normalized growth,"locus YPR167C, strain met16, active compounds read low",0.203 (active)
same,normalized growth,"strain wtn01, active compounds read low",0.337 (active)
